Bioassay records: PubChem BioAssay, The Scripps Research Institute Molecular Screening Center
Shown are actives, neighbours in structure and some others; about 5.7% of the full set was active somewhere.
ssDAF12 agonist: activates DAF-12 receptor from parasite S. stercoralis; 370,000 tested, 1% active; activation, % at 6.8 µM; AID 652126; HEK293 ssDAF-12/GRIP1 lit1-tk-luc reporter, luminescence; % of 3 µM dafachronic acid response;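 active = activation above the mean over all tested compounds plus 3 SD, cut at about 0.9% in these data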;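 note: 0% = DMSO-only wells and 100% = 3 µM delta7-dafachronic acid wells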
hcDAF12 agonist: H. contortus DAF-12 activation, primary screen; activation, % at 6.8 µM; HEK293 hcDAF-12 lit1-tk-luc reporter, luminescence; 0% DMSO, 100% Δ7-dafachronic acid; 370,000 tested, 1.4% active; AID 652067;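 active = activation above the mean of all tested compounds plus 3 SD, cut at about 5.5% in these data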;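 note: 100% = response to 3 µM Δ7-dafachronic acid high control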
AHR activator: activates the human aryl hydrocarbon receptor; P35869; AHR-responsive luciferase reporter cells, luminescence; activation, % at 5 µM; 320,000 tested, 2.5% active; AID 2796; in the data active = activation above about 47%;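 note: 0% = vehicle wells and 100% = reference agonist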
hgDAF12 agonist: hgDAF-12 agonism, primary luciferase screen; activation, % at 6.8 µM; AID 687014; 370,000 tested, 1.8% active; HEK293 GAL4-hgDAF12 UAS-luciferase reporter, agonist luminescence; normalized to butyrate control;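 active = activation above a cutoff set at the mean of all screened compounds plus 3 SD, cut at about 10% in these data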;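 note: 0% = DMSO wells and 100% = sodium butyrate wells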
DAX1 inh-1: DAX1 (NR0B1) inhibition, primary screen. HEK293T StAR-luciferase reporter, SF-1/DAX-1 repression relief. inhibition, % at 6.8 µM. 370,000 tested, 1.1% active;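 active = inhibition above the mean over all tested compounds plus 3 SD, cut at about 3.6% in these data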;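 note: 0% = DAX-1 cells with DMSO and 100% = cells lacking DAX-1 with DMSO; higher inhibition means more luminescence from relief of DAX-1 repression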
DAX1 inh-2: NR0B1 (DAX1) inhibition; inhibition, % at 6.75 µM; AID 504766; HEK293 Gal4-DAX1 luciferase reporter, luminescence; P51843; 340,000 tested, 0.99% active;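 active = inhibition above the mean over all tested compounds plus 3 SD, cut at about 4.2% in these data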;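 note: 0% = DAX1-transfected cells with DMSO and 100% = empty-vector control cells with DMSO; inhibition shows as a rise in luminescence from relieved DAX1 repression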
Target sequence (P51843 207-470 limits assumed): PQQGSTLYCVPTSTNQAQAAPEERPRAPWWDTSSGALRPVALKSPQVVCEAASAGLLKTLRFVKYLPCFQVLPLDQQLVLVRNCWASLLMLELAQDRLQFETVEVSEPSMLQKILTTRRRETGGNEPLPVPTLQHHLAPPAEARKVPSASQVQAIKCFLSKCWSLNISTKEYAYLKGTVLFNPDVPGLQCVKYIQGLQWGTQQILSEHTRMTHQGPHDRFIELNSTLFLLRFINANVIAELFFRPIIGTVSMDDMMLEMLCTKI
LXRb hcDAF ctr: activates human LXR-beta, counter-screen for hcDAF-12 agonists; activation, % at 6.8 µM; 3,400 tested, under 10 active; shares compounds with hcDAF12 agonist; AID 743027; HEK293 Gal4-LXR tk-luc reporter, luminescence, 24 h; normalized: DMSO 0%, positive control 100%;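 active = mean percent activation of the reporter above a cutoff set as the average over tested compounds plus their standard deviation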
Target sequence (P55055 whole entry, looked up, the tested form may be a part): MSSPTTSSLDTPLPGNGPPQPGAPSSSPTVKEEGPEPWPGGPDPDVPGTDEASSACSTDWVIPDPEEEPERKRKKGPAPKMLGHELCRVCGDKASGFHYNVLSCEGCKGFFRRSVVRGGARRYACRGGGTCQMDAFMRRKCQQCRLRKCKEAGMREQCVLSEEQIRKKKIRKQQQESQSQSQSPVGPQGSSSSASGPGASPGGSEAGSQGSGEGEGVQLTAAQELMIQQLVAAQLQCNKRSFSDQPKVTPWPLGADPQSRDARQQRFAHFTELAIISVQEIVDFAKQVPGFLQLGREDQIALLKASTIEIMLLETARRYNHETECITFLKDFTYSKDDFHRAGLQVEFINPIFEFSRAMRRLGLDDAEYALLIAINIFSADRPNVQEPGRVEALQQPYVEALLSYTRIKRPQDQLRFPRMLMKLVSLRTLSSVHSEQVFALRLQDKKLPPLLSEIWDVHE
hcDAF12 ag: confirmation of H. contortus DAF-12 agonists; 3,400 tested, 61% active; shares compounds with hcDAF12 agonist; AID 743032; HEK293 hcDAF-12 lit1-tk-luc reporter, luminescence; % of Δ7-dafachronic acid response; activation, % at 6.8 µM;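 active = mean activation across triplicate tests above the threshold derived from the earlier primary screen, cut at about 5.5% in these data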;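 note: 0% = DMSO only wells and 100% = 3 µM Δ7-dafachronic acid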
Numbers without * were called inactive.

Results for COc1ccc(CC(=O)OCC(=O)Nc2cc(S(=O)(=O)N3CCOCC3)ccc2N2CCCC2)cc1 ?
ssDAF12 agonist: -2; hcDAF12 agonist: -2; AHR activator: 2; hgDAF12 agonist: -2; DAX1 inh-1: 0; DAX1 inh-2: 1

How did COc1ccc(NC(=O)c2sc(SC)nc2N)cc1 do in these assays?
ssDAF12 agonist: 1.3*; hcDAF12 agonist: 7.3*; AHR activator: 19; hgDAF12 agonist: 13*; DAX1 inh-1: 1; DAX1 inh-2: 1; LXRb hcDAF ctr: 1; hcDAF12 ag: 9.2*

Results for O=C(c1ccc(C(F)(F)F)cc1)N(CCCn1ccnc1)C(c1ccccn1)c1nc2ccccc2[nH]1 (configuration not stated) ?
ssDAF12 agonist: 0; hcDAF12 agonist: 7.5*; hgDAF12 agonist: 5; DAX1 inh-1: 2; LXRb hcDAF ctr: 0; hcDAF12 ag: 5

What do the screens show for `Cc1cccc(OCc2cc(-c3ccccc3)no2)c1C`?
ssDAF12 agonist: -1; hcDAF12 agonist: 1; AHR activator: -2; hgDAF12 agonist: 3; DAX1 inh-1: 1; DAX1 inh-2: 3

What do the screens show for `Cc1ccc(NC(=O)c2nsc(Cl)c2Cl)cc1`?
ssDAF12 agonist: 2.1*; hcDAF12 agonist: 13*; AHR activator: 69*; hgDAF12 agonist: 11*; DAX1 inh-1: 3; DAX1 inh-2: 5.8*; LXRb hcDAF ctr: 2; hcDAF12 ag: 14*

What do the screens show for `O=C(O)c1ccc(N2C(=O)c3ccc(C(=O)c4cccc([N+](=O)[O-])c4)cc3C2=O)cc1`?
ssDAF12 agonist: -2; hcDAF12 agonist: -1; AHR activator: -1; hgDAF12 agonist: -1; DAX1 inh-1: 0; DAX1 inh-2: -1

Results for CC1CCCCN1C(=O)CSCC(=O)Nc1nc(-c2cccs2)cs1 (configuration not stated) ?
ssDAF12 agonist: 0; hcDAF12 agonist: 6.6*; AHR activator: 14; hgDAF12 agonist: 7; DAX1 inh-1: 1; DAX1 inh-2: 1; LXRb hcDAF ctr: 0; hcDAF12 ag: 2

What do the screens show for `O=C1c2ccccc2C(=O)N1CCc1csc(-c2ccccc2)n1`?
ssDAF12 agonist: -1; hcDAF12 agonist: -1; AHR activator: -15; hgDAF12 agonist: 2; DAX1 inh-1: 0; DAX1 inh-2: -1

What do the screens show for `COc1ccccc1/C=C/C(=O)N1CCC(c2ccccc2)C1` (configuration not stated)?
ssDAF12 agonist: 1.0*; hcDAF12 agonist: 6.7*; AHR activator: 66*; hgDAF12 agonist: 12*; DAX1 inh-1: 1; DAX1 inh-2: 1; LXRb hcDAF ctr: 0; hcDAF12 ag: 4

What do the screens show for `COc1ccc2nc(C)cc(Nc3ccc(N4CCN(C)CC4)cc3)c2c1`?
ssDAF12 agonist: 0.9*; hcDAF12 agonist: 13*; AHR activator: 16; hgDAF12 agonist: 5; DAX1 inh-1: 0; DAX1 inh-2: -1; LXRb hcDAF ctr: 1; hcDAF12 ag: 12*

Results for Cn1c(=O)c(C(=O)CN2CCc3ccccc32)c(N)n(Cc2ccccc2)c1=O ?
ssDAF12 agonist: 1; hcDAF12 agonist: 8.0*; AHR activator: 14; hgDAF12 agonist: 4; DAX1 inh-1: 0; DAX1 inh-2: 1; LXRb hcDAF ctr: 0; hcDAF12 ag: 2

What do the screens show for `Cn1c(=O)c(/C=C/c2ccc(F)cc2)nc2ccccc21`?
ssDAF12 agonist: 0; hcDAF12 agonist: 10.0*; hgDAF12 agonist: 7; DAX1 inh-1: 1; DAX1 inh-2: 1; LXRb hcDAF ctr: 0; hcDAF12 ag: 9.9*

What do the screens show for `CCOC(=O)N1N=C(c2ccc(OC)cc2)CC1(O)C(F)(F)F` (configuration not stated)?
ssDAF12 agonist: 1.8*; hcDAF12 agonist: 7.9*; AHR activator: 7; hgDAF12 agonist: 9; DAX1 inh-1: 4.1*; DAX1 inh-2: 1; LXRb hcDAF ctr: 1; hcDAF12 ag: 6.4*

What do the screens show for `CCN(CC)C(=O)c1sc2nc(Cc3ccccc3)[nH]c(=O)c2c1C`?
ssDAF12 agonist: -1; hcDAF12 agonist: -2; AHR activator: -1; hgDAF12 agonist: -4; DAX1 inh-1: -1; DAX1 inh-2: -1

Results for COc1ccc(/C=N/NC(=S)Nc2cccc(C(=O)O)c2)cc1 ?
ssDAF12 agonist: 0; hcDAF12 agonist: 1; AHR activator: -3; hgDAF12 agonist: 5; DAX1 inh-1: 1; DAX1 inh-2: -4

How did Cc1ccccc1N1CCN(C(=O)CCn2nnc3ccccc32)CC1 do in these assays?
ssDAF12 agonist: 0; hcDAF12 agonist: 8.5*; hgDAF12 agonist: 13*; DAX1 inh-1: 3; LXRb hcDAF ctr: 1; hcDAF12 ag: 6.4*

How did O=C(CCn1nnc2ccccc21)N1CCN(c2ccccc2F)CC1 do in these assays?
ssDAF12 agonist: 0; hcDAF12 agonist: 8.8*; hgDAF12 agonist: 11*; DAX1 inh-1: 2; LXRb hcDAF ctr: 0; hcDAF12 ag: 5

Results for O=c1c(-c2cccc3ccccc23)[n+]([O-])c2ccccc2n1O ?
ssDAF12 agonist: 0; hcDAF12 agonist: 7.3*; AHR activator: 14; hgDAF12 agonist: 3; DAX1 inh-1: -1; DAX1 inh-2: -2; LXRb hcDAF ctr: 0; hcDAF12 ag: 5.9*

Results for Cn1c(=O)c(/C=C/c2ccccc2)nc2ccccc21 ?
ssDAF12 agonist: 2.4*; hcDAF12 agonist: 13*; AHR activator: 53*; hgDAF12 agonist: 23*; DAX1 inh-1: 4.2*; DAX1 inh-2: 3; LXRb hcDAF ctr: 1; hcDAF12 ag: 16*

How did O=C(CC(=O)c1c(F)cccc1Cl)c1ccccc1O do in these assays?
ssDAF12 agonist: 0; hcDAF12 agonist: 9.1*; AHR activator: 44; hgDAF12 agonist: 7; DAX1 inh-1: 0; DAX1 inh-2: 2; LXRb hcDAF ctr: 0; hcDAF12 ag: 6.9*

Results for O=C(COC(=O)c1cc([N+](=O)[O-])ccc1Cl)NC1CCCC1 ?
ssDAF12 agonist: 0; hcDAF12 agonist: 10*; AHR activator: 3; hgDAF12 agonist: 1; DAX1 inh-1: 0; DAX1 inh-2: 1; LXRb hcDAF ctr: 0; hcDAF12 ag: 0

How did CCOC(=O)c1ccc(NC(=S)NCCCn2ccnc2)cc1 do in these assays?
ssDAF12 agonist: -2; hcDAF12 agonist: -1; AHR activator: -1; hgDAF12 agonist: -1; DAX1 inh-1: 0; DAX1 inh-2: -1

Results for COc1cc(/C=N/N=C2/NC(=O)C(Cc3ccc(F)cc3)S2)ccc1O (configuration not stated) ?
ssDAF12 agonist: -1; hcDAF12 agonist: -2; AHR activator: 34; hgDAF12 agonist: 4; DAX1 inh-1: 0; DAX1 inh-2: -1

How did O=C(NNC(=O)c1cccnc1)Nc1cccc(Cl)c1Cl do in these assays?
ssDAF12 agonist: -1; hcDAF12 agonist: 3; AHR activator: 12; hgDAF12 agonist: 0; DAX1 inh-1: 0; DAX1 inh-2: 1
